{"source": "PubChem BioAssay (NCATS)", "key": {"[1]": {"tested_on": "Zika virus NS2B-NS3 protease", "assay": "Primary screen GU AMC qHTS for Zika virus inhibitors (AID 1347154); note: nearly all actives have a fitted effect of over 70% in size; note: potency is the fitted concentration of half-maximal effect", "summary_of_the_method": "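Unlinked Zika NS2B hydrophilic domain–NS3 protease complex at 25 nM in 10 mM Tris-HCl pH 8.0, 0.01% Tween 20, with an AMC peptide substrate. Fluorescence change (340/450 nm) over 15 min at room temperature, normalized to controls, fitted to 4-parameter Hill.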"}, "[2]": {"tested_on": "Zika virus NS2B-NS3 protease (unlinked complex)", "assay": "Primary screen GU Rhodamine qHTS for Zika virus inhibitors: Unlinked NS2B-NS3 protease assay (AID 1347159); note: nearly all actives have a fitted effect of over 60% in size; note: potency is the fitted concentration of half-maximal effect", "summary_of_the_method": "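Enzyme 25 nM in Tris-HCl pH 8.0 + 0.01% Tween 20; compounds up to 114 microM, 15 min RT dark; + Rhod110 substrate 1.5 microM; read t0 and 15 min; delta fluorescence → % inhibition → 4-parameter Hill fit.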"}, "[3]": {"tested_on": "Zika virus NS2B-NS3 protease (linked construct)", "assay": "Primary screen NINDS Rhodamine qHTS for Zika virus inhibitors (AID 1347160); note: nearly all actives have a fitted effect of over 55% in size", "summary_of_the_method": "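Enzyme (25 nM, linked NS2B-NS3) was preincubated 15 min with compound in 10 mM Tris-HCl pH 8.0, 0.01% Tween 20. Rhodamine110 substrate (1.5 microM) was then added and fluorescence read at start and after 15 min.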"}, "[4]": {"assay": "qHTS to identify inhibitors of the type 1 interferon - major histocompatibility complex class I in skeletal muscle: primary screen against the NCATS Mechanism Interrogation Plate v5.0 (MIPE) Libary (AID 1347411); note: nearly all actives have a fitted effect of over 65% in size; note: potency is the fitted concentration of half-maximal effect", "summary_of_the_method": "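Seed engineered human myoblasts (HLA-B HiBit) in medium without dexamethasone containing 4 ng/ml IFN-beta; after 1 hr add compound titrations (top 46 uM final). Incubate 24 hrs at 37 C, lyse 10 min with HiBiT reagent, read luminescence.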"}, "[5]": {"assay": "Confirmatory screen GU Rhodamine qHTS for Zika virus inhibitors qHTS (AID 1347157); note: nearly all actives have a fitted effect of over 70% in size", "summary_of_the_method": "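Compounds, tested up to 114 microM, were incubated for 15 minutes with 25 nM unlinked NS2B-NS3 protease at pH 8.0. Cleavage of 1.5 microM Rhodamine110 substrate was then followed by fluorescence for 15 minutes.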"}, "[6]": {"assay": "Confirmatory screen NINDS Rhodamine qHTS for Zika virus inhibitors (AID 1347161); note: series mostly up to about 110 µM; nearly all actives have a fitted effect of over 60% in size", "summary_of_the_method": "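Percent inhibition, normalized to uninhibited and enzyme-free controls, is fitted to a 4-parameter Hill equation. Fluorescence change comes from a 15-min cleavage of 1.5 microM bis-peptide Rhodamine110 substrate by 25 nM linked NS2B-NS3 at room temperature.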"}, "[7]": {"assay": "Tertiary RLuc qRT-PCR qHTS assay for Zika virus inhibitors (AID 1347169); note: top concentration of the series differs between compounds; nearly all actives have a fitted effect of over 55% in size", "summary_of_the_method": "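Orthogonal cell-based infection assay using recombinant ZIKV-RLuc (Cambodian) in Vero cells; compound added prior to virus at MOI 1-2. Incubation lasts 48-72 hrs at 37 degrees C before live-cell Renilla substrate is added and luminescence measured.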"}}, "note": "Results filed as inconclusive are left out. A call without a number means that no potency is given here. Values without a mark were called inactive. The source made the active and inactive calls. Calls come from the whole dose curve; as a rule, active = well fitted curve in the direction sought with a large enough effect; inconclusive = small, poorly fitted or top-dose-only effect, or another doubt; inactive = no such curve, though single readings can be large; an effect the other way counts as inactive or inconclusive."}
{"smiles": "CCCCn1c(=O)n(Cc2ccccc2F)c(=O)c2[nH]c(Cc3ccc(NC(C)=O)cc3)nc21", "values": [{"measurement": "Potency", "setting": "[1]", "result": "inactive"}, {"measurement": "Potency", "setting": "[2]", "result": "inactive"}]}
{"smiles": "CC(C)(O)CC(=O)NCCn1ccc2ncnc(Nc3ccc(Oc4cccc(C(F)(F)F)c4)c(Cl)c3)c21", "values": [{"measurement": "Potency", "setting": "[1]", "result": "inactive"}, {"measurement": "Potency", "setting": "[2]", "result": "inactive"}, {"measurement": "Potency", "setting": "[3]", "result": "inactive"}]}
{"smiles": "CCN1CCN(c2ccc(Nc3cc(N(C)C(=O)Nc4c(Cl)c(OC)cc(OC)c4Cl)ncn3)cc2)CC1", "values": [{"measurement": "Potency", "setting": "[1]", "result": "inactive"}, {"measurement": "Potency", "setting": "[2]", "result": "inactive"}]}
{"smiles": "CC1=C(C(=O)Nc2cc3cn[nH]c3cc2F)C(c2ccc(C(F)(F)F)cc2)CC(=O)N1", "note": "(stereo not drawn)", "values": [{"measurement": "Potency", "setting": "[1]", "result": "inactive"}, {"measurement": "Potency", "setting": "[2]", "result": "inactive"}, {"measurement": "Potency", "setting": "[3]", "result": "inactive"}, {"measurement": "Potency", "setting": "[4]", "result": "inactive"}]}
{"smiles": "NC1(C(=O)N[C@@H](CCO)c2ccc(Cl)cc2)CCN(c2ncnc3[nH]ccc23)CC1", "values": [{"measurement": "Potency", "setting": "[1]", "result": "inactive"}, {"measurement": "Potency", "setting": "[2]", "result": "inactive"}, {"measurement": "Potency", "setting": "[3]", "result": "inactive"}]}
{"smiles": "Fc1ccc(CNc2ncnc3ccc(F)cc23)cc1", "values": [{"measurement": "Potency", "setting": "[1]", "result": "inactive"}, {"measurement": "Potency", "setting": "[2]", "result": "inactive"}]}
{"smiles": "Cn1cnc(-c2cc3nccc(Oc4ccc(NC(=S)NC(=O)Cc5ccccc5)cc4F)c3s2)c1", "values": [{"measurement": "Potency", "setting": "[1]", "result": "inactive"}, {"measurement": "Potency", "setting": "[2]", "result": "inactive"}]}
{"smiles": "O=C(c1ccc(C=Cc2n[nH]c3ccccc23)cc1)N1CCNCC1", "values": [{"measurement": "Potency", "setting": "[1]", "result": "7.64 µM (active)"}]}
{"smiles": "Nc1ccc(-c2ccc3ncc4ccc(=O)n(-c5cccc(C(F)(F)F)c5)c4c3c2)cn1", "values": [{"measurement": "Potency", "setting": "[1]", "result": "inactive"}, {"measurement": "Potency", "setting": "[2]", "result": "inactive"}, {"measurement": "Potency", "setting": "[3]", "result": "inactive"}]}
{"smiles": "CCC(=O)N1CCN(c2ccc(-n3c(=O)ccc4cnc5ccc(-c6cnc7ccccc7c6)cc5c43)cc2C(F)(F)F)CC1", "values": [{"measurement": "Potency", "setting": "[1]", "result": "inactive"}, {"measurement": "activity change, negative = inhibition", "setting": "[2]", "result": "-9.09% [at 19.1 µM]"}, {"measurement": "activity change, negative = inhibition", "setting": "[3]", "result": "-4.81% [at 10.7 µM]"}]}
{"smiles": "CCCCN(CCCC)CC(O)c1cc(Cl)cc2c1-c1ccc(Cl)cc1C2=Cc1ccc(Cl)cc1", "note": "(stereo not drawn)", "values": [{"measurement": "Potency", "setting": "[1]", "result": "inactive"}]}
{"smiles": "COc1ccc(CCC(=O)Nc2nc3ccc(Cl)cc3s2)cc1OC", "values": [{"measurement": "Potency", "setting": "[1]", "result": "inactive"}, {"measurement": "Potency", "setting": "[2]", "result": "inactive"}, {"measurement": "Potency", "setting": "[3]", "result": "inactive"}, {"measurement": "Potency", "setting": "[4]", "result": "inactive"}]}
{"smiles": "COC(=O)Nc1ccc(-c2nc(N3CCOCC3)c3cnn(C4CCN(C(=O)OC)CC4)c3n2)cc1", "values": [{"measurement": "Potency", "setting": "[1]", "result": "inactive"}]}
{"smiles": "CNc1nc(-c2ccc3c(N)n[nH]c3c2)cc(N2C[C@@H](C(=O)NC3CCCCC3)CC[C@@H]2C)n1", "values": [{"measurement": "Potency", "setting": "[1]", "result": "inactive"}]}
{"smiles": "CNC1CCC(N(Cc2cccc(-c3ccncc3)c2)C(=O)c2sc3ccccc3c2Cl)CC1", "note": "(stereo not drawn)", "values": [{"measurement": "Potency", "setting": "[1]", "result": "inactive"}, {"measurement": "Potency", "setting": "[2]", "result": "inactive"}]}
{"smiles": "Cc1ccc2c(c1)C(=O)[C@]1(O)CCN(c3ccccc3)C1=N2", "values": [{"measurement": "Potency", "setting": "[1]", "result": "inactive"}, {"measurement": "Potency", "setting": "[5]", "result": "inactive"}, {"measurement": "Potency", "setting": "[2]", "result": "inactive"}, {"measurement": "Potency", "setting": "[6]", "result": "inactive"}, {"measurement": "Potency", "setting": "[7]", "result": "inactive"}, {"measurement": "Potency", "setting": "[4]", "result": "inactive"}]}
{"smiles": "O=C(Nc1cccc(Cl)c1)Nc1ncc(CCNc2ncnc3ccsc23)s1", "values": [{"measurement": "Potency", "setting": "[1]", "result": "inactive"}]}
{"smiles": "CC1(COc2ccc3c(c2)ncn3-c2ccc3cccc(N4CCC(N)CC4)c3n2)COC1", "values": [{"measurement": "Potency", "setting": "[1]", "result": "inactive"}, {"measurement": "Potency", "setting": "[2]", "result": "inactive"}, {"measurement": "Potency", "setting": "[3]", "result": "inactive"}, {"measurement": "Potency", "setting": "[4]", "result": "5.23 µM (active)"}]}
{"smiles": "C[C@@]1(C(=O)Nc2ccc(F)nc2)CCCN1c1nc(Nc2cc(C3CC3)[nH]n2)c2cccn2n1", "values": [{"measurement": "Potency", "setting": "[1]", "result": "inactive"}, {"measurement": "Potency", "setting": "[2]", "result": "inactive"}]}
{"smiles": "COc1cc2nccc(Oc3ccc(NC(=O)Nc4cc(C)on4)c(Cl)c3)c2cc1OC", "values": [{"measurement": "Potency", "setting": "[1]", "result": "inactive"}, {"measurement": "Potency", "setting": "[2]", "result": "inactive"}, {"measurement": "Potency", "setting": "[4]", "result": "13.1 µM (active)"}]}
{"smiles": "CCn1c(-c2nonc2N)nc2cncc(CNC3CCNCC3)c21", "values": [{"measurement": "Potency", "setting": "[1]", "result": "inactive"}, {"measurement": "Potency", "setting": "[2]", "result": "inactive"}, {"measurement": "Potency", "setting": "[4]", "result": "inactive"}]}
{"smiles": "Cc1cc2c(cc1C1(c3ccc(C(=O)O)cn3)CC1)C(C)(C)CCC2(C)C", "values": [{"measurement": "Potency", "setting": "[1]", "result": "inactive"}, {"measurement": "Potency", "setting": "[2]", "result": "10 µM (active)"}, {"measurement": "Potency", "setting": "[4]", "result": "inactive"}]}
{"smiles": "Cc1cnc(CNC(=O)c2c(=O)c3ccc(N4CCCN(C)CC4)nc3n3c2sc2ccccc23)cn1", "values": [{"measurement": "Potency", "setting": "[1]", "result": "inactive"}, {"measurement": "activity change, negative = inhibition", "setting": "[2]", "result": "5.25% [at 19.1 µM]"}, {"measurement": "activity change, negative = inhibition", "setting": "[3]", "result": "6.93% [at 10.7 µM]"}, {"measurement": "activity change, negative = inhibition", "setting": "[4]", "result": "-4.9% [at 8.44 µM]"}]}
{"smiles": "Cc1nc2c([nH]1)CCN(C(=O)c1ccc(NC(=O)c3ccccc3-c3ccccc3)cc1)c1ccccc1-2", "values": [{"measurement": "Potency", "setting": "[1]", "result": "inactive"}, {"measurement": "Potency", "setting": "[2]", "result": "inactive"}, {"measurement": "Potency", "setting": "[3]", "result": "inactive"}, {"measurement": "Potency", "setting": "[4]", "result": "inactive"}]}
{"smiles": "O=C1C(c2c(O)[nH]c3ccccc23)=Nc2ccccc21", "values": [{"measurement": "Potency", "setting": "[1]", "result": "inactive"}, {"measurement": "Potency", "setting": "[2]", "result": "inactive"}, {"measurement": "Potency", "setting": "[3]", "result": "inactive"}, {"measurement": "Potency", "setting": "[4]", "result": "inactive"}]}
{"smiles": "C=CC(=O)Nc1cccc(Sc2nc(Nc3ccc(N4CCN(C)CC4)cc3)ncc2Cl)c1", "values": [{"measurement": "Potency", "setting": "[1]", "result": "inactive"}, {"measurement": "Potency", "setting": "[2]", "result": "inactive"}, {"measurement": "Potency", "setting": "[3]", "result": "inactive"}, {"measurement": "Potency", "setting": "[4]", "result": "13.1 µM (active)"}]}
{"smiles": "Cc1c(C(=O)Nc2ccc(N3C[C@@H](C)O[C@@H](C)C3)nc2)cccc1-c1ccc(OC(F)(F)F)cc1", "values": [{"measurement": "Potency", "setting": "[1]", "result": "inactive"}, {"measurement": "Potency", "setting": "[2]", "result": "inactive"}, {"measurement": "Potency", "setting": "[4]", "result": "inactive"}]}
{"smiles": "COc1nc(C)cnc1NS(=O)(=O)c1cccnc1-c1ccc(-c2nnco2)cc1", "values": [{"measurement": "Potency", "setting": "[1]", "result": "inactive"}, {"measurement": "Potency", "setting": "[2]", "result": "inactive"}, {"measurement": "Potency", "setting": "[4]", "result": "inactive"}]}
{"smiles": "O=C(CO)N1CCC(c2[nH]nc(-c3ccc(Cl)cc3)c2-c2ccncn2)CC1", "values": [{"measurement": "Potency", "setting": "[1]", "result": "inactive"}, {"measurement": "Potency", "setting": "[2]", "result": "inactive"}, {"measurement": "Potency", "setting": "[4]", "result": "inactive"}]}
{"smiles": "O=C(c1ccc(C(=O)N2CCC(N3CCCC3)CC2)c(Nc2ccccc2)c1)N1CCC(N2CCCC2)CC1", "values": [{"measurement": "Potency", "setting": "[1]", "result": "inactive"}, {"measurement": "Potency", "setting": "[3]", "result": "inactive"}, {"measurement": "Potency", "setting": "[4]", "result": "inactive"}]}
{"smiles": "Cc1ccccc1C(C(=O)NC1CCCCC1)N(C(=O)CNc1ccc(C#N)cc1)c1cccc(F)c1", "note": "(stereo not drawn)", "values": [{"measurement": "Potency", "setting": "[1]", "result": "inactive"}, {"measurement": "Potency", "setting": "[2]", "result": "inactive"}, {"measurement": "Potency", "setting": "[3]", "result": "inactive"}, {"measurement": "Potency", "setting": "[4]", "result": "inactive"}]}
